An excerpt weighted towards active compounds, which were near 15% of everything screened.
RORg inh – blocks mouse ROR gamma transcriptional activity; Drosophila S2 Gal4-RORgamma UAS-luciferase reporter, 20 h; 310,000 tested, 5.4% active; P51450; Potency, µM (titrated, usually from 53.6 µM), inactives show top-dose activity change, negative = inhibition, usual class: inhibitors; also: nearly all actives have a fitted effect of over 60% in size
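Luciferase reporter read in Schneider cells carrying Gal4-RORγ (mouse) and UAS-Photinus luciferase; cells given compound 1 h before 700 uM copper sulfate induction, then incubated 20 h at ambient temperature.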
Gal4-VP16 FLuc – Gal4-VP16 reporter inhibition counter-screen; Potency, µM (top dose mostly 53.6 µM), inactives show top-dose activity, negative = inhibition, hits mostly inhibitors; AID 2546; 310,000 tested, 3.5% active; Drosophila S2 Gal4-VP16 UAS-luciferase, luminescence, 20 h;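 also: Gal4-VP16 expression switched on by copper sulfate through the metallothionein promoter; nearly all actives have a fitted effect of over 50% in size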
ELG1 repair inh – inhibitors of ELG1-dependent DNA repair in HEK293T cells | HEK293T ELG1-luciferase reporter, luminescence, 16 h; DNA damage induced by 5-fluorouridine | Potency, µM (series often up to 46.1 µM), for the others: at the highest dose activity change, negative = inhibition, hits mostly inhibitors | 330,000 tested, 2.3% active | AID 504467; also: nearly all actives have a fitted effect of over 55% in size
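Step one: seed 2,000 cells per well. Step two: pin-transfer compound or DMSO alongside 5-fluorouridine. Step three: incubate 16 hr, 37 °C, 5% CO2. Step four: add ONE-Glo, wait 30 min, read luminescence.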
TDP1 cell CPT – growth inhibition of DT40 Tdp1-/-;hTDP1 cells with camptothecin (screen for TDP1 inhibitors); 420,000 tested, 12% active; chicken DT40 Tdp1-/-;hTDP1 cells + 20 nM CPT, ATP luminescence, 48 h; Potency, µM (top dose mostly 46.2 µM), for the others: at the top dose activity change, negative = growth inhibition, actives largely listed as inhibitors; also: nearly all actives have a fitted effect of over 55% in size
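Cell growth measured by CellTiter-Glo luminescence after a minimum 48 h, 37 C compound exposure with 20 nM CPT in Tdp1-knockout DT40 cells stably expressing hTDP1, seeded 400/well; qHTS titration format.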
12-LOX inh – blocks human arachidonate 12S-lipoxygenase; 580,000 tested, 1.1% active; P18054; purified 12hLO, xylenol orange hydroperoxide absorbance; Potency, µM (highest dose often 108 µM), without a hit: at the top dose activity change, negative = inhibition, actives largely listed as inhibitors
Target sequence (P18054 whole entry, looked up): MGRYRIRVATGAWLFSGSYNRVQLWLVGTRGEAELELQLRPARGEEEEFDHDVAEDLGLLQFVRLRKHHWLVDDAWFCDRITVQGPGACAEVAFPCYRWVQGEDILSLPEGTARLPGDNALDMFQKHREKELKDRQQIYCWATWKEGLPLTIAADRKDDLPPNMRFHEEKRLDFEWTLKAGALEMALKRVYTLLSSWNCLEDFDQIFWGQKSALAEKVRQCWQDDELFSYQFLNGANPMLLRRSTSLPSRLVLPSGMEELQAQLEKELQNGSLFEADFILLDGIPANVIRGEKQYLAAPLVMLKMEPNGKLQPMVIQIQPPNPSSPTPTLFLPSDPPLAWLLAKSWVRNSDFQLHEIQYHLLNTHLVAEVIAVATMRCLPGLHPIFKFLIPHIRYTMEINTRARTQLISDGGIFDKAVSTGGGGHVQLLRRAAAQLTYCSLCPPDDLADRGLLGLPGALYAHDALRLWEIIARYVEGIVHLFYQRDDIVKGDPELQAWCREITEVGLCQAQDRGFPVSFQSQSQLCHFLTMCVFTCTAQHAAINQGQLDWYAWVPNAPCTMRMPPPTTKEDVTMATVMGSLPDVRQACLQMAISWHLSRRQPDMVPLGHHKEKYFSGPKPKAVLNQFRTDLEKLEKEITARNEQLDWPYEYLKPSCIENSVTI
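Purified human 12hLO (150 nM final) in 25 mM Hepes, 0.01% Triton X-100, pH 7.0 was preincubated 15 min at room temperature with compound. Then 40 uM arachidonic acid was added, 30 min. Hydroperoxide was read by Fe-XO absorbance ratio 573/405 nm.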
TDP1 cell noCPT – qHTS for Inhibitors of human tyrosyl-DNA phosphodiesterase 1 (TDP1): qHTS in cells in absence of CPT. DT40 Tdp1-/- hTDP1 cells, no CPT, ATP luminescence, 48 h. Potency, µM (highest dose often 46.2 µM), for inactives: at the highest dose activity change, negative = growth inhibition, hits mostly inhibitors. 420,000 tested, 15% active. AID 686978, 2013; also: nearly all actives have a fitted effect of over 55% in size
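No-CPT arm: Tdp1-/-;hTDP1 DT40 cells (400/well) plus compounds, incubated ≥48 hr at 37 °C. Readout CellTiter-Glo luminescence.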
* marks the source's active call; other numbers are inactive results; u = inconclusive; x = not tested or not shown; ! = a repeat was not active; [ ] = remark or other dose. Calls follow the shape of the dose curve; as a rule, active = well fitted curve in the direction sought with a large enough effect; inconclusive = small, poorly fitted or top-dose-only effect, or another doubt; inactive = no such curve, though single readings can be large; an effect the other way counts as inactive or inconclusive. % is scaled to controls: 0 for no effect and ±100 for the full control effect; potency is read from the fitted curve at half-maximal effect.

SMILES	RORg inh	Gal4-VP16 FLuc	ELG1 repair inh	TDP1 cell CPT	12-LOX inh	TDP1 cell noCPT
COc1ccc2ccccc2c1CNC(C)CCc1ccccc1 (configuration not stated)	5%	0%	-15%	9.2µM*	u	u
CCOc1ccc(NC(=O)CCCn2c(=S)[nH]c3ccsc3c2=O)cc1	13µM*	u	-11%	6%	-3%	-21%
Cc1ccc(S(=O)(=O)c2nc(-c3ccccc3F)oc2NCc2ccccc2)cc1	x	x	x	u	-16%	21µM*
O=C(Nc1cc(F)ccc1F)c1cnc(N2CCCCC2)c2ccccc12	x	x	x	x	-16%	x
COc1ccc(CNn2c(-c3cccc(C)c3)nc3ccccc3c2=O)cc1OC	17%	2%	15µM*	u	-15%[57.4 µM]	u
O=C(c1cccc(C(F)(F)F)c1)N1CCC(Oc2ncccc2C(=O)N2CCCCC2)C1 (configuration not stated)	x	x	x	x	22%	x
CCCC(=O)NC(Nc1cc(C(F)(F)F)ccc1Cl)C(Cl)(Cl)Cl (configuration not stated)	u	10µM*	-12%	18µM*	-14%	18µM*
COc1ccccc1N1CCN(CCCNC(=O)c2cnn(-c3ccccc3)c2C2CCN(C(=O)OC(C)(C)C)CC2)CC1	x	x	x	16µM*	0%	16µM*
COc1cccc(-c2nc3c([nH]2)CN(C(C)C(=O)NC2CCCCC2)CC3)c1 (configuration not stated)	x	x	x	x	168%	x
O=C(CSc1ccc(-c2cccs2)nn1)Nc1ccccc1	4%	-1%	u	13µM*!	-9%	21µM*
O=S(=O)(c1ccc(Cl)s1)N1CCC(n2c(C(F)(F)F)nc3cccnc32)CC1	x	x	x	x	-1%	x
CCn1c(SCc2nc3ccccc3s2)nc2cc(S(=O)(=O)N3CCOCC3)ccc21	x	x	x	29µM*	27%	u
O=C(N/N=C/c1ccccc1Cl)c1cccs1	x	x	x	x	-1%	x
Cc1ccc(N(C(=O)Cn2nnc(-c3ccc(C)o3)n2)C(C(=O)NC2CCCC2)c2ccco2)cc1 (configuration not stated)	-4%	-23%	-6%	u	0%	13µM*
CC1(C(=O)Nc2ccc(Cl)c(Cl)c2)CCN1C(=O)CC1CCCC1 (configuration not stated)	x	x	x	26µM*	-2%	u
COc1ccc(CCNC(=O)c2ccc3c(c2)N(Cc2ccc(F)cc2)CCS3)cc1OC	-8%	3%	26µM*	u	13%	15µM*
O=C(NC1CCCCC1)C(Cc1ccccc1)NS(=O)(=O)c1cccs1 (configuration not stated)	-9%	3%	-12%	-13%	0%	-6%
O=C(NCc1ccccn1)c1ccc2c(c1)N(Cc1ccccc1)CCS2	8%	-1%	u	u	7%	u
CC(=O)Nc1cc(-c2cccc(C(=O)NCCN(C)C)c2)cn2c(-c3ccc(F)c(Cl)c3)cnc12	x	x	x	2.1µM*	u	1.5µM*
O=C(CSc1ccc(F)cc1)Nc1ccc(Br)cc1	u	-2%	u	-30%	-12%	18µM*
Cc1ccc(-c2noc3ncnc(NCCC(C)C)c23)cc1	x	x	x	x	7%	x
COc1cc(/C=N/NC(=O)Cn2nc([N+](=O)[O-])cc2C)cc(Br)c1OCc1ccccc1	1%	6%	u	26µM*	-15%	u
Cc1cccc(C)c1NC(=O)C1C(c2ccc3c(c2)OCO3)=Nc2ccccc2N1C(=O)c1ccccc1 (configuration not stated)	x	x	x	5.2µM*	1%	1.5µM*
COc1ccc(N(C(=O)c2ccco2)C(C(=O)NC2CCCC2)c2ccc(N(C)C)cc2)cc1 (configuration not stated)	-10%	6%	-7%	u	0%	16µM*
Cc1ccc(C(=O)N[C@H]2CO[C@H]3[C@@H]2OC[C@@H]3Nc2nccc(-c3ccc(-c4ccccc4)cc3)n2)cc1	x	x	x	x	15%	x
SMILES	RORg inh	Gal4-VP16 FLuc	ELG1 repair inh	TDP1 cell CPT	12-LOX inh	TDP1 cell noCPT
Oc1ccc2ccccc2c1CNc1ccccn1	4%	-4%	-13%	-8%	35µM*	0%
CNC(=O)Nc1ccc(C2SCCS2)cc1	25%	20%	u	0%	326%	-25%
C=CCN1CCN(CC(=O)N(C)C)CC1	x	x	x	x	-5%	x
O=C(NCC(Cl)c1ccc2ccccc2c1)c1c(F)cccc1F (configuration not stated)	u	9%	u	-8%	35µM*	-4%
COc1ccc(OC)c(NC(=O)[C@H]2C[C@H]([C@@H](C)O)N[C@]23C(=O)Nc2c(C)cc(Cl)cc23)c1	x	x	x	x	-21%	x
CCOC(=O)C1=CCN(S(=O)(=O)c2ccccc2Cl)C1c1ccc(C)cc1 (configuration not stated)	x	x	x	26µM*	-10%	18µM*
CCOc1cc(C(=O)OCC(=O)Nc2ccc(F)c(Cl)c2)ccc1OCC(=O)N1CCCCC1	x	x	x	x	-12%	x
O=C(CCC[C@H]1NC[C@@H]2CC1CN(Cc1ccccc1)C2)NCCCN1CCCCC1	x	x	x	x	-2%	x
Cc1ccc2nc(Cl)c(/C=N/NC(=O)[C@H]3C[C@@H]3c3ccccc3)cc2c1	u	-13%	-6%	-16%	14%	u
COCCNC(=O)c1cc2c(-c3ccccc3F)nn(C)c2s1	u	-6%	u	-25%	u	-23%
Cn1c(=O)c2c(nc(CN3CCc4ccccc4C3)n2CC(=O)c2ccccc2)n(C)c1=O	x	x	x	18µM*	-3%	26µM*
Cc1ccccc1C(=O)N/N=C/c1ccccn1	10µM*	u	u	u	-13%	u
O=C(CCn1nc(-c2ccc(Cl)cc2)c2ccccc2c1=O)Nc1ccc(F)cc1	x	x	x	x	-21%	x
COc1cc(C(=O)NC2CCN(c3cc(-c4ccc(F)cc4)[nH]n3)CC2)cc(OC)c1OC	x	x	x	x	29%	x
CC(=O)c1ccc(N2CCN(C(=O)Nc3ccc(C(C)C)cc3)CC2)cc1	u	-26%	u	u	2%	16µM*
CCOc1ccc(C(=O)Nc2cccc(C(=O)O)c2C)cc1Cl	-39%	1.6µM*	u	-10%	-4%	-15%
COc1ccc(S(=O)(=O)N2CCOCC2)cc1NC(=O)CCc1nc2ccccc2c(=O)[nH]1	-30%	-2%	16%	u	-1%	7%
COc1ccccc1Cn1nnc2c(=O)[nH]c(C3CCN(C(=O)c4ccc(C)cc4)CC3)nc21	26%	-1%	23µM*	-23%	2%	-13%
CCN=C1S/C(=C\c2cc(Cl)c(OC)c(OC)c2)C(=O)N1CC	-15%	3%	u	u	1%	u
COCCCNC(=O)C(NC(=O)c1ccc(OC)cc1)C1CCN(C(=O)c2cccc(OC)c2)CC1 (configuration not stated)	x	x	x	x	35%	x
O=C(Nn1cnnc1)c1cc(-c2ccccn2)nc2ccccc12	-17%	-12%	-8%	-17%	86%	-9%

Bioassay records: PubChem BioAssay, National Center for Advancing Translational Sciences (NCATS)
